From PubChem BioAssay (Tox21)
A number with no mark means an inactive call. Records with an inconclusive call do not appear. A call without a number means that no potency is given here. Activity calls are given as the source filed them. Unless noted, calls follow the shape of the dose curve; as a rule, active = well fitted curve in the direction sought with a large enough effect in the repeat runs; inconclusive = weak or mixed curves; inactive = no such curve, though single readings can be large; an effect the other way counts as inactive or inconclusive.

What was measured:
[1] = qHTS assay to identify small molecule agonists of the hypoxia (HIF-1) signaling pathway - cell viability counter screen (AID 1224844; calls by dose curve; also: nearly all actives have a fitted effect of over 50% in size; also: potency is read from the fitted curve at half-maximal effect)
Summary of the method: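 Viability counter screen: HRE-bla ME-180 cells plated 5 hrs before compound addition, treated 17 hrs at 37C and 5% CO2, then CellTiter-Glo added after the FRET reporter read; luminescence after 30 min.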

[2] = qHTS assay to identify small molecule agonists of H2AX (AID 1224845; active = well fitted activation curve with a large enough effect in the signal ratio in the repeat runs, not every such curve was filed as active; the % refers to the signal ratio)
Summary of the method: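 Wild-type CHO-K1 cells plated overnight, then exposed 3 hr at 37C to compounds at 15 concentrations (0.76% DMSO). Lysed, then HTRF anti-pH2AX(S139)-cryptate/anti-H2AX-d2 detection after 24 hr at room temperature; emissions 665 and 620 nm.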

[3] = qHTS assay to identify small molecule agonists of the hypoxia (HIF-1) signaling pathway (AID 1224846; active = well fitted activation curve with a large enough effect in the signal ratio in the repeat runs, not every such curve was filed as active; the % refers to the signal ratio)
Summary of the method: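 Agonist mode reporter screen. ME-180 cells stably expressing bla under HRE control received test compounds in DMSO for 17 hrs (37C, 5% CO2), and beta-lactamase activity was then detected with the CCF4-AM FRET substrate.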

[4] = qHTS assay to identify small molecule antagonists of the estrogen related receptor (ERR) signaling pathway from Tox21 library (AID 1224848); also: nearly all actives have a fitted effect of over 50% in size; also: potency is read from the fitted curve at half-maximal effect
Summary of the method: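 Tox21 10K compounds in DMSO tested for ERR pathway antagonism in NTP's ERR cell line; 18 h, 37 C exposure; ONE-Glo luminescence.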

[5] = qHTS RealTime-Glo MT Cell Viability Assay in HepG2 cells - 24 hour (AID 1224867); also: nearly all actives have a fitted effect of over 50% in size; also: potency is read from the fitted curve at half-maximal effect
Summary of the method: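 qHTS, HepG2, 600 cells/well, RealTime-Glo (NanoLuc + prosubstrate) added with cells; 5 h preincubation; DMSO compound addition; 37 C; luminescence at 0/8/16/24/32/40 h.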

[6] = qHTS RealTime-Glo MT Cell Viability Assay in HEK293 cells - 32 hour (AID 1224868); also: nearly all actives have a fitted effect of over 50% in size; also: potency is read from the fitted curve at half-maximal effect
Summary of the method: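 Assay medium contained NanoLuc luciferase plus cell-permeant prosubstrate, added with HEK293 cells at 600 cells/well. After 5 h at 37 C/5% CO2 compounds were added; plates stayed at 37 C for 40 h with serial luminescence reads.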

[7] = A CellTox Green Cytotoxicity Assay to monitor cytotoxicity in HEK293 cells - 0 hour (AID 1224869); also: nearly all actives have a fitted effect of over 50% in size
Summary of the method: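 Dead-cell fluorescence measured kinetically: asymmetric cyanine dye, HEK293, 600 cells/well, 5 h settle, 23 nL cpd/DMSO, 37 C, reads 0–40 h every 8 h.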

[8] = qHTS RealTime-Glo MT Cell Viability Assay in HepG2 cells - 40 hour (AID 1224870); also: nearly all actives have a fitted effect of over 50% in size; also: potency is read from the fitted curve at half-maximal effect
Summary of the method: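 HepG2 cells mixed with RealTime-Glo MT reagents (NanoLuc plus cell-permeant prosubstrate) were seeded at 600 cells/well, incubated 5 h at 37 C/5% CO2, then pinned with compounds in DMSO; nonlytic luminescence tracked viability during 40 h treatment.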

[9] = qHTS assay to identify small molecule agonists of H2AX - cell viability counter screen (AID 1224847; calls by dose curve; also: nearly all actives have a fitted effect of over 30% in size; also: potency is read from the fitted curve at half-maximal effect)
Summary of the method: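 Viability of CHO-K1 (wild type) cells after 3 hr compound exposure was measured by CellTiter-Glo luminescence.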

[10] = qHTS assay to identify small molecule agonists of the estrogen related receptor (ERR) signaling pathway from Tox21 library (AID 1224849; calls by dose curve; also: nearly all actives have a fitted effect of over 15% in size); details: ERR reporter cell line, ONE-Glo luciferase, 18 h; at 92.4 µM (top of the series) unless noted
Summary of the method: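 Quantitative HTS in agonist format: NTP ERR cell line, compounds transferred in DMSO after 6 h plating, 18 h incubation at 37 C, ONE-Glo luminescence endpoint.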

| SMILES | Potency [1] | Potency [2] | outcome [3] | Potency [4] | Potency [5] | Potency [6] | Potency [7] | Potency [8] | Potency [9] | activity change, positive = activation [10] |
| --- | --- | --- | --- | --- | --- | --- | --- | --- | --- | --- |
| C[C@H]1CCC[C@H](O)CCCCCc2cc(O)cc(O)c2C(=O)O1 | inactive | inactive | inactive | 54.9 µM (active) | inactive | 34.9 µM (active) | inactive | inactive | – | – |
| CCS(=O)(=O)CCSP(=O)(OC)OC | inactive | inactive | – | inactive | inactive | inactive | – | inactive | inactive | 13.8% |
| O=C1CN2CCOC2(c2ccccc2Cl)c2cc(Cl)ccc2N1 (configuration not stated) | inactive | inactive | – | – | inactive | inactive | inactive | inactive | inactive | – |
| O=[N+]([O-])c1cccc(O)c1 | inactive | inactive | inactive | – | inactive | inactive | inactive | inactive | – | – |
| CCNc1nc(NC(C)C)nc(OC)n1 | inactive | inactive | – | inactive | inactive | inactive | inactive | inactive | inactive | -0.534% |
| O=S(=O)(O)C(F)(F)C(F)(F)C(F)(F)C(F)(F)C(F)(F)C(F)(F)F | inactive | inactive | inactive | – | – | inactive | inactive | inactive | – | – |
| Cc1nnc2n1-c1sc(CCC(=O)N3CCOCC3)cc1C(c1ccccc1Cl)=NC2 | inactive | inactive | – | inactive | inactive | inactive | inactive | inactive | inactive | – |
| c1cc2c(c(N3CCNCC3)c1)OCCO2 | inactive | inactive | – | – | inactive | inactive | inactive | inactive | inactive | – |
| C[C@@H]1CN(C2CCC(C#N)(c3ccc(F)cc3)CC2)CC[C@]1(C(=O)O)c1ccccc1 (some centres not stated) | inactive | inactive | – | inactive | inactive | inactive | – | inactive | inactive | 0.0799% [at 42.5 µM] |
| CCOP(=S)(OCC)Oc1ncn(-c2ccccc2)n1 | inactive | inactive | inactive | – | inactive | – | inactive | inactive | – | – |
| CCC1(c2ccccc2)C(=O)NC(=O)NC1=O | inactive | inactive | – | – | inactive | inactive | inactive | inactive | inactive | – |
| N#Cc1c(Cl)cccc1Cl | inactive | inactive | – | inactive | inactive | inactive | inactive | inactive | inactive | – |
| N#CC(Cl)(Cl)Cl | inactive | inactive | – | – | inactive | inactive | inactive | inactive | inactive | – |
| C[C@]12CC[C@H]3[C@@H](CC=C4C[C@@H](O)CC[C@@]43C)[C@@H]1CC[C@@H]2O | inactive | inactive | – | – | inactive | inactive | inactive | inactive | inactive | – |
| CC(Oc1ccc(Oc2ncc(C(F)(F)F)cc2Cl)cc1)C(=O)O (configuration not stated) | 15.5 µM (active) | inactive | – | – | inactive | inactive | inactive | inactive | inactive | – |
| COC(=O)COc1ccc(Cl)cc1Cl | inactive | inactive | inactive | inactive | – | inactive | inactive | inactive | – | 8.64% |

| SMILES | Potency [1] | Potency [2] | outcome [3] | Potency [4] | Potency [5] | Potency [6] | Potency [7] | Potency [8] | Potency [9] | activity change, positive = activation [10] |
| --- | --- | --- | --- | --- | --- | --- | --- | --- | --- | --- |
| O=[N+]([O-])c1cccc2c([N+](=O)[O-])cccc12 | inactive | inactive | inactive | 30.8 µM (active) | inactive | 49.2 µM (active) | inactive | inactive | – | -66% |
| CC(C(O)c1ccccc1)N(C)C/C=C/c1ccccc1 (configuration not stated) | inactive | inactive | inactive | – | inactive | – | inactive | inactive | – | – |
| O=CNC(N1CCN(C(NC=O)C(Cl)(Cl)Cl)CC1)C(Cl)(Cl)Cl (configuration not stated) | inactive | inactive | – | inactive | inactive | inactive | – | inactive | inactive | 2.23% |
| N#CC(CCc1ccc(Cl)cc1)(Cn1cncn1)c1ccccc1 (configuration not stated) | 30.9 µM (active) | inactive | – | 17.2 µM (active) | 38.9 µM (active) | 17.4 µM (active) | inactive | 49 µM (active) | 50.5 µM (active) | – |
| Cc1cnc[nH]1 | inactive | inactive | – | – | inactive | inactive | inactive | inactive | inactive | – |
| CC1(C)CON(Cc2ccccc2Cl)C1=O | inactive | inactive | – | – | inactive | inactive | inactive | inactive | inactive | – |
| CC1(C(=O)Nc2ccc(O)c(Cl)c2Cl)CCCCC1 | inactive | inactive | inactive | 61.1 µM (active) | inactive | – | inactive | inactive | – | – |
| CCCCOC(=O)c1ccccc1N | inactive | inactive | inactive | – | inactive | inactive | inactive | inactive | – | – |
| COc1cc(OC)nc(Sc2cccc(Cl)c2C(=O)O)n1 | inactive | inactive | – | inactive | inactive | inactive | inactive | inactive | inactive | 0.33% |
| C1CCC(C2CCCCC2)CC1 | 21.9 µM (active) | inactive | – | inactive | – | – | inactive | inactive | inactive | – |
| NC1=NC(=O)C(c2ccccc2)O1 (configuration not stated) | inactive | inactive | inactive | – | – | inactive | – | inactive | inactive | – |
| CC1=NNC(=O)N(/N=C/c2cccnc2)C1 | inactive | inactive | – | inactive | inactive | inactive | inactive | inactive | inactive | -0.152% |
| O=C1CN=C(c2ccccc2)c2cc([N+](=O)[O-])ccc2N1 | – | inactive | inactive | inactive | inactive | inactive | inactive | inactive | inactive | – |
| N#CCCC#N | inactive | – | – | – | inactive | inactive | inactive | inactive | inactive | – |
| CC(C)CC(N(C)C)C1(c2ccc(Cl)cc2)CCC1 (configuration not stated) | inactive | – | inactive | inactive | – | inactive | inactive | inactive | – | – |
